Reference: ChEMBL document CHEMBL1961873, “Compounds: GSK PKIS; Assays: Nanosyn kinase panel” (2012)

Legend:
[1] = test system: Epidermal growth factor receptor (Homo sapiens), P00533 [T790M]; settings: at 1 µM
[2] = test system: Epidermal growth factor receptor (Homo sapiens), P00533 [L858R,T790M]; settings: at 0.1 µM
[3] = test system: Epidermal growth factor receptor (Homo sapiens), P00533 [L858R,T790M]; settings: at 1 µM
[4] = target: Ephrin type-A receptor 2 (Homo sapiens) (UniProt P29317); settings: at 0.1 µM
[5] = target: Ephrin type-A receptor 2 (Homo sapiens) (UniProt P29317); settings: at 1 µM
[6] = target: T1, Ephrin type-A receptor 3 (Homo sapiens) (UniProt P29320); settings: at 0.1 µM
T1 sequence (whole entry): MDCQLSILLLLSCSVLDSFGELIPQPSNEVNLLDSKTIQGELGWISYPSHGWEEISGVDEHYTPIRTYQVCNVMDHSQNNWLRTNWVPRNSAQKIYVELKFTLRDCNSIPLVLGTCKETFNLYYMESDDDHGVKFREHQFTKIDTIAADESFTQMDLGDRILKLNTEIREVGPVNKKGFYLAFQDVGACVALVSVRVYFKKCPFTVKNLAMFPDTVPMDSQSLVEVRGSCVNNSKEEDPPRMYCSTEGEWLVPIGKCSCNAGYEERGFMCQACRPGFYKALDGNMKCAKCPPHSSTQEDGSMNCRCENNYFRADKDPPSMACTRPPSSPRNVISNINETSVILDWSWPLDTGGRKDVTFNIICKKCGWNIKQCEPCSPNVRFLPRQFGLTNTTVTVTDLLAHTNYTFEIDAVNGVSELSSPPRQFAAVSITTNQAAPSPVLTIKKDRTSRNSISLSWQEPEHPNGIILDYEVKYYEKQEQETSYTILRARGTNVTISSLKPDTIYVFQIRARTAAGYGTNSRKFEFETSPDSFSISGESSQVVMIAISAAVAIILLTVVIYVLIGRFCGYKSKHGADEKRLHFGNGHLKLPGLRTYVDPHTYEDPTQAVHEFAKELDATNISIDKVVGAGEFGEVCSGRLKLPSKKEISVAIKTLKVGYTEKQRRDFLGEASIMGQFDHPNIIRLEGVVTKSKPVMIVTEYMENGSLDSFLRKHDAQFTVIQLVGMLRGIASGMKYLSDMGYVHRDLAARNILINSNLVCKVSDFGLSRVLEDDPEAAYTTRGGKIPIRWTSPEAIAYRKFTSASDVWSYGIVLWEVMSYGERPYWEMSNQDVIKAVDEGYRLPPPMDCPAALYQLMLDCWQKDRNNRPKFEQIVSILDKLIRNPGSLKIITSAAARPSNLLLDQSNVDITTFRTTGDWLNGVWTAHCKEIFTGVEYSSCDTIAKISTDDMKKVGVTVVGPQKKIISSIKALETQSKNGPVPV

[7] = target: T1, Ephrin type-A receptor 3 (Homo sapiens); settings: at 1 µM
[8] = target: Ephrin type-A receptor 4 (Homo sapiens) (UniProt P54764); settings: at 0.1 µM
[9] = target: Ephrin type-A receptor 4 (Homo sapiens) (UniProt P54764); settings: at 1 µM
[10] = target: T2, Ephrin type-B receptor 2 (Homo sapiens) (UniProt P29323); settings: at 0.1 µM;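 note: reported as mean inhibition of EPHB2, from the GSK PKIS dataset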
T2 sequence (whole entry): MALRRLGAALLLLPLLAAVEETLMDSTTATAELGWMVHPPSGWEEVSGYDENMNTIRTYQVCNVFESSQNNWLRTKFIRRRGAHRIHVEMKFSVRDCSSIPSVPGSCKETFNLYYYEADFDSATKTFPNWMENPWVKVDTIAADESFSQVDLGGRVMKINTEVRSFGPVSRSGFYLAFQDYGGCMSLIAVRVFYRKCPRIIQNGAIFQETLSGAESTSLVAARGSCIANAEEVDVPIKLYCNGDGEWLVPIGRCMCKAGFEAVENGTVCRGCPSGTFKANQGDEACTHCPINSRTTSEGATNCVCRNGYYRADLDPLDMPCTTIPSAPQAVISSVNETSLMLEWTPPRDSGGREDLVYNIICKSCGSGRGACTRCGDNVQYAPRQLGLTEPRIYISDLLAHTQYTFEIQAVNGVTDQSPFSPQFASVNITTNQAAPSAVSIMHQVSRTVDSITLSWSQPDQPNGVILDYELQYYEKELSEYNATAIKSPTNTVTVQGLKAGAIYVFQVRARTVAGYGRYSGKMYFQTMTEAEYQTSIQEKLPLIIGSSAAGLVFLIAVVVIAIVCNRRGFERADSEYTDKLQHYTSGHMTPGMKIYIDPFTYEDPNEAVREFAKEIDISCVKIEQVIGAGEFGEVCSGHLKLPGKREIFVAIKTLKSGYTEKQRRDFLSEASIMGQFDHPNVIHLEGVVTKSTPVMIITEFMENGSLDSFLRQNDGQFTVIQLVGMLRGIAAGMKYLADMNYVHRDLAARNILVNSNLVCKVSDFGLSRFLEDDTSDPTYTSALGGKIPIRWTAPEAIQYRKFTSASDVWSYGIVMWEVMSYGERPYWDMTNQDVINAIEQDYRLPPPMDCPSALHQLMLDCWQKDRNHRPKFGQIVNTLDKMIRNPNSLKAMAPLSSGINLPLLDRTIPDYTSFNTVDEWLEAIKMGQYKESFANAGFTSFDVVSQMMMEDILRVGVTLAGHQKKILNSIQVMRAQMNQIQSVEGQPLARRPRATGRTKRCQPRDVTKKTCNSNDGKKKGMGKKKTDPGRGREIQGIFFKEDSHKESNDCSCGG

Chain of Ephrin type-A receptor 2 (Homo sapiens) (P29317 whole entry): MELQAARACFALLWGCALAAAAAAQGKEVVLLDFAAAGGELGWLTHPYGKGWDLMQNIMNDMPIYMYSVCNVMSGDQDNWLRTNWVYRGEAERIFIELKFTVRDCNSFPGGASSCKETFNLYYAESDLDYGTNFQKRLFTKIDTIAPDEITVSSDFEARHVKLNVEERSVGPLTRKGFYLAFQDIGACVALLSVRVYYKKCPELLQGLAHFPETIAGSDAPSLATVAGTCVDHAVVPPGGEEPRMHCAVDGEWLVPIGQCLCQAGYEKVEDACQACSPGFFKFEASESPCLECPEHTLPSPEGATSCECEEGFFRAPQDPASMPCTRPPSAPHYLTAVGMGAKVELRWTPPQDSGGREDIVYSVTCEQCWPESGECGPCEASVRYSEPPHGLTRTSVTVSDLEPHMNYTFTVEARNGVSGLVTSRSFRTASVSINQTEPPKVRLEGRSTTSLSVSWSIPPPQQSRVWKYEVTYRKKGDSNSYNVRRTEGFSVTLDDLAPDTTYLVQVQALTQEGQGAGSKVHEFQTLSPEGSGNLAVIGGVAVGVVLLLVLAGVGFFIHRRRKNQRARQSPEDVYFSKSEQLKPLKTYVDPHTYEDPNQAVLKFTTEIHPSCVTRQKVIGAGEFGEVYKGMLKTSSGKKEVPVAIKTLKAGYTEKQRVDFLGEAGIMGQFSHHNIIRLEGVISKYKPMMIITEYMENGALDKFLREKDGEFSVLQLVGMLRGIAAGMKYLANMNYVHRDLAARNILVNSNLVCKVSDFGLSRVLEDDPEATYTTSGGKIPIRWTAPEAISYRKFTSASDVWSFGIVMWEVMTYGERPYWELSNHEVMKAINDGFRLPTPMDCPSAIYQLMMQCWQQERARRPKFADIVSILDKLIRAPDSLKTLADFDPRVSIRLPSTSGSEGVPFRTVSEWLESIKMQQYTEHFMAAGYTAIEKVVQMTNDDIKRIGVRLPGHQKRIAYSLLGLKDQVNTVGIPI
Chain of Ephrin type-A receptor 4 (Homo sapiens) (P54764 whole entry): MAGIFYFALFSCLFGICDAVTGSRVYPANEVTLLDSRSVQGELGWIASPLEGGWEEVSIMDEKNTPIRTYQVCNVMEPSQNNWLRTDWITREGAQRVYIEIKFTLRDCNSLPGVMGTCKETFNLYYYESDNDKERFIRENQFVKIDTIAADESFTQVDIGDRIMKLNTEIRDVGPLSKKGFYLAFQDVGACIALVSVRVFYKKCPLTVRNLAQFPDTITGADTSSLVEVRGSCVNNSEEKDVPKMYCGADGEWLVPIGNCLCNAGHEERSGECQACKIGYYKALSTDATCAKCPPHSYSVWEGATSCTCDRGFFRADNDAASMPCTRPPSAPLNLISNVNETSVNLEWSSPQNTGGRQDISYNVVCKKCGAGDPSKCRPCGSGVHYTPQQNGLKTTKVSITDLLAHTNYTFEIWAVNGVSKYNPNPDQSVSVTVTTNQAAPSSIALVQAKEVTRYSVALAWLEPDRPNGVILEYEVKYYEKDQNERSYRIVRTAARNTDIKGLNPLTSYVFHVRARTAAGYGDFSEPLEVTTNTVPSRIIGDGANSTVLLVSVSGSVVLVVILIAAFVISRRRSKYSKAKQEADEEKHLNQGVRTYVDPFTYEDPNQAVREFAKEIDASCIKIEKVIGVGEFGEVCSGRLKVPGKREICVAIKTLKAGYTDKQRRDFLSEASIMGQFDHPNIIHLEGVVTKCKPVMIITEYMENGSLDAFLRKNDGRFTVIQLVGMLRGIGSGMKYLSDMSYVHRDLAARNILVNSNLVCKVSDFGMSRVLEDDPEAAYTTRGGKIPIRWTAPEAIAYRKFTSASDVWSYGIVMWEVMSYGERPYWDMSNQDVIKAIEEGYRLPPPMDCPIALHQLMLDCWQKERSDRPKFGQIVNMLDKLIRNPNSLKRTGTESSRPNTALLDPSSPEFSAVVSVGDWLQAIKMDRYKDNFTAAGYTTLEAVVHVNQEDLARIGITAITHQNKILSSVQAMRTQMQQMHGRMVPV
Chain of Epidermal growth factor receptor (Homo sapiens), P00533 [T790M] (P00533 whole entry T790M): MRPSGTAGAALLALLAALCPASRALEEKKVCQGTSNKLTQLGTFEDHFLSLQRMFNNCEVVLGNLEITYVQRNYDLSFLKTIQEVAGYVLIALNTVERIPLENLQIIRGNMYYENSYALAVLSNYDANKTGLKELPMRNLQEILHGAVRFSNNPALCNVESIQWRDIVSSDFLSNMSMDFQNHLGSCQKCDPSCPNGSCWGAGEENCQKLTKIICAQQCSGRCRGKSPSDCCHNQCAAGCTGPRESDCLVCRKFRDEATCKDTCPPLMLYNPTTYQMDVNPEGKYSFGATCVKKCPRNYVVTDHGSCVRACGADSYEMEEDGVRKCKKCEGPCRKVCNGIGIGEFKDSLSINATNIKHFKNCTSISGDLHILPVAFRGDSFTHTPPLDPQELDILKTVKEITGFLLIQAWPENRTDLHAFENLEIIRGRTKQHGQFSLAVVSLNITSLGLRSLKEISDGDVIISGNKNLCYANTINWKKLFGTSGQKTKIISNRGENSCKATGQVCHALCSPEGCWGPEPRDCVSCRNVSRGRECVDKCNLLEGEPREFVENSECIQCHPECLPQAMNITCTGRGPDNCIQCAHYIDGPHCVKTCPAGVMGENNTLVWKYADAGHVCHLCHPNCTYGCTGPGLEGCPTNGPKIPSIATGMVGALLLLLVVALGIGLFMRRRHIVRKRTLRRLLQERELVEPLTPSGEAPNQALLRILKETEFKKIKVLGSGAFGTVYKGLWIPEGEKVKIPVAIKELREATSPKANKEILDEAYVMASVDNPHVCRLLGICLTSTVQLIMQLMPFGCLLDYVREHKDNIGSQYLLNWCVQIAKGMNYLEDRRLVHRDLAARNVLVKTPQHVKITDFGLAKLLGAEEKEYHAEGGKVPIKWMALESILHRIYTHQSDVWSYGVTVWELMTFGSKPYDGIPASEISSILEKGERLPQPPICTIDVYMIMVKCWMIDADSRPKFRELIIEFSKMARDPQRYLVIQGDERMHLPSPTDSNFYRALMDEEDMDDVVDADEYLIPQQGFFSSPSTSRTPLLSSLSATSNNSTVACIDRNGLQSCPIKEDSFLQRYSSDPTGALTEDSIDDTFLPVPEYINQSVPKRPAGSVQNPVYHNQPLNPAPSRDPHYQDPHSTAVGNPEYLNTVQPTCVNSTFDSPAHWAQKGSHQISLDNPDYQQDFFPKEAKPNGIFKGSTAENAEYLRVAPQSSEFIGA
Chain of Epidermal growth factor receptor (Homo sapiens), P00533 [L858R,T790M] (P00533 whole entry T790M/L858R, looked up): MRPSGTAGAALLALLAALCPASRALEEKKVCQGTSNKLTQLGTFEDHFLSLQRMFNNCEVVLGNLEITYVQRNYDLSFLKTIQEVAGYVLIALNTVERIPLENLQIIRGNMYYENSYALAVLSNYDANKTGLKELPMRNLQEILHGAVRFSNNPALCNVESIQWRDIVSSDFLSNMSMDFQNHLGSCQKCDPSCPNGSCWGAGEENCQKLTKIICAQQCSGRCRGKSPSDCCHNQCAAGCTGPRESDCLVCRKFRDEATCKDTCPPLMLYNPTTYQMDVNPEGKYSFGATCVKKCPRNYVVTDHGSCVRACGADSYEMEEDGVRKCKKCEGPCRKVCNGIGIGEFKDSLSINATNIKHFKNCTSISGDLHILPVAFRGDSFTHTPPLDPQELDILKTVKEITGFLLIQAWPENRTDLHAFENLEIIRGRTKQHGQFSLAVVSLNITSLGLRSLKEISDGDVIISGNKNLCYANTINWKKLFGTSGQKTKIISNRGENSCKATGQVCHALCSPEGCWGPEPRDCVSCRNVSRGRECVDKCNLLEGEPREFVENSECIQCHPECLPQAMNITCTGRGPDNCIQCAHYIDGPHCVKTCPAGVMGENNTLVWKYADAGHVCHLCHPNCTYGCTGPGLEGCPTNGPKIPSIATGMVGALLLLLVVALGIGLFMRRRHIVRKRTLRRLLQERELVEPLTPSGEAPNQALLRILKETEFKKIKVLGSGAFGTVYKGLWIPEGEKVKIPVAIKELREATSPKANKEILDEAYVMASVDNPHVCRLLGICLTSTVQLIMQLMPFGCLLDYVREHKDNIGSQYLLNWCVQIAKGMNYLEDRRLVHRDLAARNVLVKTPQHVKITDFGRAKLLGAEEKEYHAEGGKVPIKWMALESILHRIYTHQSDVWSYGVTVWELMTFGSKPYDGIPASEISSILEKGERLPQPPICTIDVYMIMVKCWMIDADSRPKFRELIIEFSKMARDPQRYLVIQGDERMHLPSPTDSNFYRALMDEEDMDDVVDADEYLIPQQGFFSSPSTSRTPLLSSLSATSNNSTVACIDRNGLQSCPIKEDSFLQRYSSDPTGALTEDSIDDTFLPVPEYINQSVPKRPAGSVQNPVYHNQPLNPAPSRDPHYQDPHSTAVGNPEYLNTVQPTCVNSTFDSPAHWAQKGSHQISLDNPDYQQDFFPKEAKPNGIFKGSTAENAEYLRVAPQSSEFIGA

SMILES | inhibition [1] [%] | inhibition [2] [%] | inhibition [3] [%] | inhibition [4] [%] | inhibition [5] [%] | inhibition [6] [%] | inhibition [7] [%] | inhibition [8] [%] | inhibition [9] [%] | inhibition [10] [%]
Cc1cc(Cl)cc2c1NC(=O)C2=NNc1ccc(S(N)(=O)=O)cc1 | 3.73 | -0.55 | 2.83 | 1.34 | 1.02 | 3.32 | 2.87 | 6.66 | 7.34 | 4.48
O=C1Nc2ccccc2/C1=C/Nc1ccc2[nH]c(=O)[nH]c2c1 | 7.07 | 4.62 | 3.05 | 2.36 | 3.88 | 5.7 | 9.27 | 12.9 | 16.3 | 15.9
CCOc1nccc2c1nc(-c1nonc1N)n2CC | 5.62 | -0.04 | 4.96 | 2.57 | 1.93 | 2.43 | 6.98 | 11.7 | -8.98 | 9.96
ON=C1CCc2cc(-c3nc(C4CCNCC4)[nH]c3-c3ccncc3)ccc21 | -1.84 | -1.88 | 0.18 | 1.25 | 0.6 | 0.3 | -2.2 | -1.9 | -7.94 | -5.22
NS(=O)(=O)c1ccc(Nc2cc(-c3cccc(O)c3)n[nH]2)cc1 | 3.02 | 4.99 | 3.61 | 1.13 | 0.64 | 6.18 | 6.36 | 10.1 | 7.86 | 6.18
COC(=O)c1cncc(/C=C/c2c(C)cc(O)cc2C)c1 | 4.21 | 0.04 | 4.09 | 10.3 | 40.2 | 7.42 | 16.2 | 19 | 66.6 | 15.3
COc1cccc(-n2ncc3c(N/N=C/c4ccc(S(C)(=O)=O)cc4)ncnc32)c1 | 0.63 | 0.79 | 5.78 | -3.2 | 1.45 | -2.15 | -1.2 | 7.26 | 11.7 | 5.46
NS(=O)(=O)c1ccc(-c2cc3ccncc3cc2OCc2ccccc2)cc1 | 4.44 | 2.11 | 2.39 | 0.69 | 0.7 | 2.29 | 3.77 | 9.03 | 10.4 | 7.31
CN(C)c1cc2c(Nc3ccc4c(cnn4Cc4ccccc4)c3)ncnc2cn1 |  |  |  | 0.12 | 0.17 | 3.01 | 3.25 | 6.93 | 2.96 | 2.52
Cc1ccc(O)cc1Nc1ccnc2ccc(S(C)(=O)=O)cc12 | 7.86 | 4.88 | 5.18 | 91.3 | 95.7 | 92.2 | 81.5 | 89.3 | 93.5 | 83.6
O=S(=O)(CCOCc1ccc(-c2ccc3ncnc(Nc4ccc(OCc5cccc(F)c5)c(Cl)c4)c3c2)o1)c1ccccc1 | 2.25 | -3.02 | 1.89 | -3.01 | -2.3 | -1.7 | 0.9 | 2.2 | 5.8 | 8
COc1cc2ncnc(Nc3ccc(C)c(O)c3)c2cc1OC | 31.2 | 3.9 | 13.5 | 2.35 | 10.6 | 6.24 | 16.7 | 15.9 | 49.9 | 11.1
[O-][S+]1CCN(Cc2ccc(-c3ccc4ncnc(Nc5ccc(OCc6ccccc6)c(Cl)c5)c4c3)o2)CC1 |  |  |  | -3.15 | -2.96 | -1.64 | -1.69 | 2.8 | 3.82 | 6.04
NS(=O)(=O)c1cccc(Nc2cc(-c3ccc(F)cc3)n[nH]2)c1 | 3.89 | 0.96 | 2.35 | 0.44 | 0.73 | 4.22 | 4.16 | 8.18 | 10 | 5.43
CN(c1ccc(NC(=O)Nc2ccc(OC(F)(F)F)cc2)cc1)c1ccnc(Nc2cccc(S(N)(=O)=O)c2)n1 | 1.56 | 2.59 | 2.24 | 3.48 | 35.4 | 5.58 | 18.3 | 9.59 | 59.8 | 10.9
Nc1nccc(C#Cc2cncnc2Nc2ccc(OCc3cccc(F)c3)c(Cl)c2)n1 |  |  |  | 0.65 | 1.27 | 1.8 | 3.27 | 6.14 | -0.84 | 9.67
CCn1c(-c2nonc2N)nc2c(C#CC(C)(C)O)nc(OCCNC)cc21 | 1.6 | -1.42 | 0.02 | 0.18 | -0.52 | 1.69 | 3.22 | 4 | 8.24 | 8.92

SMILES | inhibition [1] [%] | inhibition [2] [%] | inhibition [3] [%] | inhibition [4] [%] | inhibition [5] [%] | inhibition [6] [%] | inhibition [7] [%] | inhibition [8] [%] | inhibition [9] [%] | inhibition [10] [%]
COc1cccc(-n2ncc3c(N/N=C/c4ccc(C)cc4)ncnc32)c1 | 2.25 | 1.79 | 2.55 | 2.45 | 1.1 | 3.28 | 3.46 | 7.44 | 11.3 | 6.77
Cc1ccc(NC(=O)CC2CC2)cc1-c1ccc(C(=O)NCC2CC2)cc1 | 2.09 | 0.02 | 0.35 | 0.66 | 1.4 | 3.45 | 4.59 | 8.26 | 12.9 | 6.33
COc1cc2ncn(-c3cc(OCc4ccccc4S(C)(=O)=O)c(C#N)s3)c2cc1OC | 8.63 | 16.9 | 62.5 | 9.06 | 34.4 | 8.09 | 13.6 | 15.2 | 57.3 | 14
COc1cccc(-n2nc(C)c3c(N/N=C(\C)c4ccncc4)ncnc32)c1 | -1.56 | -0.53 | -1.32 | -1.68 | -1.94 | -0.57 | 2.37 | 3.69 | 6.36 | 2.52
Nc1ccc(C#Cc2cncnc2Nc2ccc(OCc3cccc(F)c3)c(Cl)c2)cc1 | 2.68 | -0.93 | 0.42 | 0.44 | 0.03 | 3.68 | 3.02 | 6.49 | 8.04 | 1.34
CN(C)C(=O)O[C@H]1CN[C@H](C#Cc2cc3ncnc(Nc4ccc(OCc5cccc(F)c5)c(Cl)c4)c3s2)C1 |  |  |  | -0.69 | 0.86 | 2.97 | 4.79 | 7.54 | 8.32 | 9.47
Cc1ccc2c(c1)/C(=N/Nc1ccc(S(N)(=O)=O)cc1)C(=O)N2 | -3 | -4.55 | -2.96 | 1.34 |  | -0.01 | 2.43 | -0.11 | -5.42 | -2.4
Cc1ccc(Nc2ccnc(Nc3cccc(C(N)=O)c3)n2)cc1O | 14.9 | 2.53 | 5.38 | 1.66 | 23.3 | 14.3 | 33.9 | 17.1 | 62.9 | 8.62
COc1ccc(-c2nn3ncccc3c2-c2ccnc(Nc3cccc(C(F)(F)F)c3)n2)cc1 | 2.06 | -0.41 | 7.35 | 0.1 | -0.64 | 4.37 | 5.21 | 5.95 | 8.87 | 2.91
Cc1ccc(C(=O)NC2CC2)cc1-c1ccc2[nH]ncc2c1 | -3.14 | -2.32 | -5.63 | -1.76 | -1.67 | -6.73 | -6.53 |  | -8.91 | 
CC(C)c1ccc2c(c1)NC(=O)/C2=N/Nc1ccc(S(N)(=O)=O)cc1 | -1.35 | -0.97 | -2.16 | -2 | -1.68 | -0.36 | 1.64 | 3.01 | 5.06 | 0.18
COC(=O)c1ccc2c(c1)C(=Cc1cc(Br)c(O)c(Br)c1)C(=O)N2 | 0.92 | -1.65 | 2.81 | 1.71 | 0.89 | 0.28 | 4.62 | 6.35 | 12.2 | 6.3
NC(=O)c1sc(-n2cnc3ccccc32)cc1OCc1ccccc1Br | 1.85 | 2.85 | 1.45 | 0.63 | 0.39 | 1.18 | 3.38 | 6.29 | 9.89 | 5.64
NS(=O)(=O)c1ccc(N/N=C2\C(=O)Nc3ccc(Cl)cc32)cc1 | 4.35 | -0.89 | 2.78 | 1.86 | 1.3 | 4.83 | 4.35 | 7.66 | 12.2 | 3.99
Cc1cc(O)cc(C)c1/C=C/c1cncc(C(=O)N(C)C)c1 | 0.44 | -0.03 | -0.26 | 2.13 | 4.81 | 6.48 | 8.52 | 8.99 | 18.6 | 9.34
COc1cc(Nc2nccc(-c3cnn4ncccc34)n2)cc(OC)c1 | -0.64 | 2.35 | 15.8 | 2.66 | 24.3 | 3.17 | 11.1 | 9.67 | 45.3 | 4.13
CN(C)C(=O)O[C@@H]1CN[C@@H](C#Cc2cc3ncnc(Nc4ccc(OCc5cccc(F)c5)c(Cl)c4)c3s2)C1 |  |  |  | -0.17 | 1.05 | 5.64 | 1.99 | 1.85 | -8.34 | 0.71
